Among the data in PMC7819943, “Rice protein-binding microarrays: a tool to detect cis-acting elements near promoter regions in rice” are binding signal values, retold here.

Whole data set: some 35,000 sequences, median “fluorescence intensity (a.u.)” near 10,000, cut for the highest 2% near 52,000. Shown is part of a subset that was picked to be rich in the highest values.

The target of this experiment is T1, OsWOX13 (Oryza sativa, UniProt Q5QMM3 1-267).
T1 sequence: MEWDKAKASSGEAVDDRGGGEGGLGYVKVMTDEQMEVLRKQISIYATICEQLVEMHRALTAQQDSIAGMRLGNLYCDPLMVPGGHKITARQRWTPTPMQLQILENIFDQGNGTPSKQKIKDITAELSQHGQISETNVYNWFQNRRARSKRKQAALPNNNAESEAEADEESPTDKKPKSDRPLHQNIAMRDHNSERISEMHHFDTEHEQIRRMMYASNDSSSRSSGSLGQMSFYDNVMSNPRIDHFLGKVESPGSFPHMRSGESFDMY
In words: protein-binding microarray (RPBM); PBS, 2% BSA, 51.3 ng/ul salmon testes DNA, 50 uM zinc acetate, 200 nM TF, 25 C, 1 h; high values mean tight binding. Conditions: protein: recombinant; tags: N-terminal polyhistidine and DsRed monomer fusion (pET32a); label: CyDye5-dUTP incorporated in the synthesized complementary strand; 3' TTTTT single-stranded linker to array surface; dsDNA, one strand shown. Summed up:
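Binding signal is defined as the fluorescence intensity of each feature in arbitrary units, read on an Axon 4000B scanner. Transcription factors with N-terminal polyhistidine and DsRed fusions came from E. coli BL21-CodonPlus and were purified on Ni–NTA. They were incubated at 200 nM for 1 h at 25 °C on a custom Agilent array that had been made double-stranded with Cy5-dUTP, with 50 µM zinc acetate present, and the array was washed.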
For the sequence “CAAAATTAAACTTTAAAATTCAGACTTCAGACTCCAGTGCCGGAGTCACCTAGTGCAG”, the binding signal is 13400 fluorescence intensity (a.u.). The value for “TAAAATTAAATTTACAAGGGTTAATTCGCGAGTAATAACGCGGAGTCACCTAGTGCAG” was 12300 fluorescence intensity (a.u.). As for “GTAGTGAATGGCTGCCTAATTTTGTGCATTAACCATGGTGCGGAGTCACCTAGTGCAG”, the figure is 5100 fluorescence intensity (a.u.); as for “ATAATAAGATTAAAATAACATTTACCCGTTGCAAAGCACGCGGAGTCACCTAGTGCAG”, 3610 fluorescence intensity (a.u.); as for “TGGAATTGATTATGATGCTGTTTCCTTCATGGGAGCTCTACGGAGTCACCTAGTGCAG”, 31900 fluorescence intensity (a.u.).

As to “GCTAATTAAATTAATAATTCATCTTAGGAATCACAGCGTCCGGAGTCACCTAGTGCAG”, the binding signal is 39000 fluorescence intensity (a.u.).

Take “TGAAATGTAATTGTGATTTTATCTTGAAATGATCCGATGGCGGAGTCACCTAGTGCAG”: the binding signal was 31400 fluorescence intensity (a.u.).

Turning to “CATTTGCTAATGATGGATTAATTAGGCTTAATAAATTTGTCGGAGTCACCTAGTGCAG”, the binding signal is 19900 fluorescence intensity (a.u.).

In the case of “AAATTTTGAAATTGTTAATATGATATAAATGAGATATAGCCGGAGTCACCTAGTGCAG”, the binding signal was 3970 fluorescence intensity (a.u.).

In the case of “TCTGATTGAACGAGTTTACAGATTGAGAAAGCACGCGTCACGGAGTCACCTAGTGCAG”, the binding signal is 53800 fluorescence intensity (a.u.). As for “CAATATTCTTTGACAGCTTCGATTGACATCTCACCTTATGCGGAGTCACCTAGTGCAG”, the figure is 9220 fluorescence intensity (a.u.). The value for “TAAGCTAATTTGACCGCTGAAAGTGATGGAAAGCAAGCAACGGAGTCACCTAGTGCAG” was 4480 fluorescence intensity (a.u.). Consider “GAGCAATTAGGCTTAAAAGATTCGTCTCGCAAATTAGTCGCGGAGTCACCTAGTGCAG”, for which the binding signal is 3540 fluorescence intensity (a.u.).

Regarding “TGATAATTTTAAATTAAATAAGTAAATTTCAGAAAACTATCGGAGTCACCTAGTGCAG”, the binding signal was 29700 fluorescence intensity (a.u.). The value for “GAGCTATTGATTGATTGATTGCTGATCGCTTCCAGTTCCACGGAGTCACCTAGTGCAG” was 54700 fluorescence intensity (a.u.); that for “CTTATTAACATTTAATTTGGTTTCTTCCTTAATTTGTATCCGGAGTCACCTAGTGCAG” was 12600 fluorescence intensity (a.u.). The value for “CAGGTGCTCTAACTACTATGTAATTGAACCACTGACATGTCGGAGTCACCTAGTGCAG” was 5510 fluorescence intensity (a.u.). The value for “TCTTAATAATTATTTCTTAATTAATTCTGTGCTAATTGTGCGGAGTCACCTAGTGCAG” was 54300 fluorescence intensity (a.u.); that for “TCTAACTGTGGATAATATCTGACAGGAAATTTGATATCAACGGAGTCACCTAGTGCAG” was 6210 fluorescence intensity (a.u.).

“CAACGCCTGTAATTGCTCCTCCTGGCATGCAAGCCTTGTCCGGAGTCACCTAGTGCAG”: the binding signal was 5050 fluorescence intensity (a.u.). On to “CCCAGTCAATCTCCCCATCTCCTCGGCCTCGGCAATAGTACGGAGTCACCTAGTGCAG”, for which the binding signal is 7200 fluorescence intensity (a.u.). As for “TAATAACTTATACTGATATTGATTACTCCCTCCATCCCTACGGAGTCACCTAGTGCAG”, the figure is 11800 fluorescence intensity (a.u.); as for “AGTATAATTATGTTTAGAATGGATTAATTGTAATGTAAAGCGGAGTCACCTAGTGCAG”, 38600 fluorescence intensity (a.u.). As for “GTCCGTAATTGATCATATTTATCATTTAAATTACTCAGTGCGGAGTCACCTAGTGCAG”, the figure is 61900 fluorescence intensity (a.u.); as for “CATAAACTGAAGCTCATAATTGTTTGTGAAATCGTTTATCCGGAGTCACCTAGTGCAG”, 16900 fluorescence intensity (a.u.); as for “TTTACAAACACGCAAATTAAAATTTTATTTATACAATTAACGGAGTCACCTAGTGCAG”, 4180 fluorescence intensity (a.u.). For “TTGATTGGGAGGAAGCCAAGAAGAAGTCAAGAACTGCCCACGGAGTCACCTAGTGCAG”, the binding signal was 31900 fluorescence intensity (a.u.). The value for “AGCCTAATTAATACATAATTAGCACATGTTTACTGTAGCACGGAGTCACCTAGTGCAG” was 55100 fluorescence intensity (a.u.); that for “TGGATTGAGATATTTATTTATGATGATCACATCTGCACCTCGGAGTCACCTAGTGCAG” was 9980 fluorescence intensity (a.u.); that for “TATATTATTTGTCAATCTTATTGTCAACTTATTAATCATCCGGAGTCACCTAGTGCAG” was 7160 fluorescence intensity (a.u.). For “ATAGATAGATAGATAATAGATAGATAGAAGATAGATAGATCGGAGTCACCTAGTGCAG”, the binding signal was 44600 fluorescence intensity (a.u.). As for “CATTTGCTAATGACGGATTAATTAGGGTTTATAAATTCGTCGGAGTCACCTAGTGCAG”, the figure is 24400 fluorescence intensity (a.u.); as for “ACATTAATGTGATTTCCCATTTCTACCCTATAGTTCAACACGGAGTCACCTAGTGCAG”, 12800 fluorescence intensity (a.u.).

Regarding “TGTTAACCAGATTTATTATATTTGAAAATGTCACCTCCAACGGAGTCACCTAGTGCAG”, the binding signal was 8160 fluorescence intensity (a.u.). The value for “CATGATTTTACTTTCTTTTCAGGTCTTAGGAGTGAGCTTCCGGAGTCACCTAGTGCAG” was 9930 fluorescence intensity (a.u.); that for “CAAAATCAATCAATCAATCCAGCCCTGCCCTCCTTTCGGTCGGAGTCACCTAGTGCAG” was 57900 fluorescence intensity (a.u.).

With “TGGGGTATCTAGTCAATCATACAATATTTTGTTTTGCTAACGGAGTCACCTAGTGCAG”, the binding signal is 7400 fluorescence intensity (a.u.). The value for “TTAATTACTATCATTAGTGTTAAGTATATATTAACTAATGCGGAGTCACCTAGTGCAG” was 25900 fluorescence intensity (a.u.); that for “GTATGATTGGTTATGTAAAGTTTGTTTCTTGTTCTAGAGGCGGAGTCACCTAGTGCAG” was 58400 fluorescence intensity (a.u.); that for “CAACTGATTTTATCACGTTCTAAAATATGCCATCATCTTTCGGAGTCACCTAGTGCAG” was 12300 fluorescence intensity (a.u.).

Regarding “GACTCTATCTAGAAATTAAATTTAATCAACACATGTAAGTCGGAGTCACCTAGTGCAG”, the binding signal is 12800 fluorescence intensity (a.u.). As for “TGTGATTAGTTCTAATTTAATATAGCAAGAACTAGTGGATCGGAGTCACCTAGTGCAG”, the figure is 53800 fluorescence intensity (a.u.).

With “GCTTAATTGATTAATTTGCTGGACGAGGAATCTTCTATGTCGGAGTCACCTAGTGCAG”, the binding signal is 64600 fluorescence intensity (a.u.). The value for “GCTTAATTAGCCGCTTCAGTTGCACAGTAACTGAGGAACCCGGAGTCACCTAGTGCAG” was 32700 fluorescence intensity (a.u.); that for “TTTGGGTGTTAGTGTCTTAATTAGTGTGTGAGCCCCATCCCGGAGTCACCTAGTGCAG” was 3790 fluorescence intensity (a.u.); that for “TGCTAATAAATCTTGATTTGTTTCACATAGAAGCTGCATCCGGAGTCACCTAGTGCAG” was 26400 fluorescence intensity (a.u.).
